The values below come from PubChem BioAssay (NCATS).

Experiment [1] in a line: Cell Viability - BJ (AID 421; calls by dose curve;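 also: potency is read from the fitted curve at half-maximal effect; cells exposed to compound for 40 hours at 37 °C before readout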). The following applies: BJ fibroblast viability, qHTS. The essentials: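 Quantitative HTS: ATP depletion in BJ cells after 40 hr compound exposure in complete culture medium, detected with CellTiter-Glo; AC50 from standard Hill fits.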
In general terms: In qHTS, concentration-response curves come from the screen itself.

The nature of experiment [2]: Cell Viability - Hek293 (AID 427;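 active = compounds whose dose-response curve shows a full or clear partial loss of cell viability, called from curve shape rather than a numeric limit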;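 also: potency is read from the fitted curve at half-maximal effect; cells exposed to compound for 40 hours at 37 °C before reading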). The note with it: qHTS. The essentials: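 AC50 values derive from Hill-modelled concentration-response of ATP-based luminescence, normalized between DMSO-only and 100 uM tamoxifen controls. Cells were exposed in complete culture medium for 40 hr at 37 °C before detection.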
Experiment [3] in a line: Cell Viability - HUV-EC-C (AID 542). Also: % is scaled to controls: 0 for no effect and ±100 for the full control effect; nearly all actives have a fitted effect of over 35% in size. The following applies: HUV-EC-C endothelial cell viability, qHTS; series mostly up to 92.2 µM. The procedure, abridged:
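Cells were seeded at 1000 per well and incubated 5 hr at 37 °C before compound addition. After 40 hr at 37 °C, CellTiter-Glo reagent was added for 20 min and luminescence read. AC50 values came from Hill-equation modelling.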

A short description of experiment [4]: Cellular Toxicity (caspase-3) HUV-EC-C (AID 656). The following applies: HUV-EC-C cells, caspase-3 activation (apoptosis), vehicle = 0, 100 µM tamoxifen = 100%; series mostly up to 92.2 µM. The essentials:
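Concentration-dependent caspase 3/7 induction was assessed in HUV-EC-C cells exposed for 16 hours. Data scaled between DMSO and tamoxifen (100 uM) controls.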

The nature of experiment [5]: Cellular Toxicity (caspase-3) MRC-5 (AID 659). The note with it: MRC-5 cells, luminescence, normalized: DMSO 0%, 10 µM staurosporine 100%; series mostly up to 91.7 µM. The procedure, abridged: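 Apoptosis readout in MRC-5 cells: luciferase light generated after caspase 3/7 cleaves a peptide-aminoluciferin substrate, measured post 16 hr compound incubation at 37 °C.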

Experiment [6] in a line: Cellular Toxicity (caspase-3) Mesangial (AID 660).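 Also: combined caspase 3 and 7 activity read by Caspase-Glo luminescence; cells exposed to compound for 16 h before the caspase read.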 The following applies: mesangial cells, normalized: DMSO 0%, 100 µM tamoxifen 100%; series mostly up to 91.7 µM. The procedure, abridged:
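Seed cells derived from normal human renal glomeruli, incubate 5 h, add compounds across concentrations and incubate 16 h at 37 °C. Caspase 3/7 activation is then quantified by luciferase light, with AC50 derived by Hill modeling.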

Experiment [7] is described as follows: Cellular Toxicity (caspase-3) SK-N-SH (AID 661). The note with it: SK-N-SH caspase-3 activation, qHTS; series mostly up to 91.7 µM. The procedure, abridged:
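Cells were seeded and incubated 5 hr at 37 °C, dosed with compound over a concentration range for 16 hr, then given Caspase-Glo 3/7 reagent for 1 hr at room temperature before luminescence reading.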

The nature of experiment [8]: Cellular Toxicity (caspase-3) Hek293 (AID 664).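 Also: cells exposed to compound for 16 h at 37 °C before readout.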 The following applies: HEK293 caspase-3 activation, DMSO = 0%, 100 µM tamoxifen = 100%; at 92.2 µM (top of the series). The procedure, abridged: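 qHTS, HEK293 (human embryonic kidney), 16 h cpd exposure in complete medium. Caspase-3/7 activation = luminescence increase; normalized to DMSO/100 uM tamoxifen; Hill-fit AC50.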

Experiment [9] is described as follows: Cellular Toxicity (caspase-3) NIH 3T3 (AID 666).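 Also: caspase signal read after 16 h compound exposure; 0% = DMSO basal and 100% = 100 µM tamoxifen stimulation.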 The following applies: NIH 3T3 caspase-3 activation, apoptosis/toxicity; series mostly up to 92.2 µM. The essentials:
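Cells were plated at 1000 per well and incubated 5 hr at 37°C, then compound was added for 16 hr. Caspase-Glo 3/7 reagent followed for 20 min at room temperature before luminescence was read.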

The nature of experiment [10]: MultiTox-Fluor Cytotoxicity Assay - LYMP1-001 - Dead Cells (AID 946).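 Also: 0% = DMSO and 100% = tetraoctylammonium bromide.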 The note with it: LYMP1-001 lymphoblastoid cells, dead-cell protease fluorescence; series mostly up to 92.2 µM. The essentials: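 In this qHTS, 15 uM tetraoctylammonium bromide defined 100% and DMSO defined basal activity. Lymphoblastoid cells (LYMP1-001, 2500 per well) received compound for 16 hr at 37 C before a fluorogenic dead-cell substrate readout at 485/520 nm.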

Experiment [11] can be described thus: Cell Viability - LYMP1-002 - Assay at 16 hr (AID 948).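 Also: 0% = DMSO alone and full effect = 92 µM tetraoctylammonium bromide.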 The following applies: LYMP1-002 lymphoblastoid cell viability; series mostly up to 92.2 µM. The essentials:
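In this qHTS, lymphoblastoid LYMP1-002 cells (human) receive compounds for 16 hr at 37 C. Viability is taken from CellTiter-Glo ATP luminescence, and AC50 derives from standard Hill fits.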

Experiment [12] in a line: Cell Viability - LYMP2-013 (AID 970).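 Also: cells exposed to compound for 24 h at 37 °C; 0% = DMSO only and full inhibition = tetraoctylammonium bromide control; nearly all actives have a fitted effect of over 55% in size.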 The following applies: LYMP2-013 lymphoblastoid cells viability; series mostly up to 92.2 µM. The essentials:
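Cytotoxicity is scored as a concentration-dependent drop in intracellular ATP in human lymphoblastoid cells after 24 hr compound exposure at 37 C. ATP is quantified by luciferase luminescence, and AC50 values come from Hill-equation modeling.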

A short description of experiment [13]: Cell Viability - LYMP2-019 (AID 973).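 Also: cells exposed to compound for 24 h at 37 °C; nearly all actives have a fitted effect of over 55% in size.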 Also: potency is read from the fitted curve at half-maximal effect. The following applies: LYMP2-019 lymphoblastoid cell line viability; series mostly up to 92.2 µM. The procedure, abridged: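 Cytotoxicity is scored as a concentration-dependent drop in cellular ATP after cells (2500/well) receive compound for 24 hr at 37 C. Tetraoctylammonium bromide serves as positive control.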
A short description of experiment [14]: Cell Viability - LYMP2-026 (AID 989).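 Also: cells exposed to compound for 24 h at 37 °C; % is scaled to controls: 0 for no effect and ±100 for the full control effect; nearly all actives have a fitted effect of over 50% in size.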 The following applies: LYMP2-026 lymphoblastoid cell viability, qHTS; series mostly up to 92.2 µM. The essentials:
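Cells are seeded at 2500 per well and held 5 hr at 37 C. Compounds are added in concentration series for 24 hr, then CellTiter-Glo reagent is applied and luminescence read.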

The nature of experiment [15]: qHTS assay for small molecule agonists of retinoid X receptor alpha signaling (AID 588544; calls by dose curve;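 as to activation: 0% = DMSO basal wells and 100% = reference agonist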). The note with it: HEK293T RXRa-UAS-bla, beta-lactamase reporter, 18 h; 530 nm emission.
The target of experiment [16] is Retinoic acid receptor RXR-alpha (Homo sapiens) (UniProt P19793). Described as above. The following applies: HEK293T RXRa-UAS-bla, beta-lactamase reporter, 18 h; series mostly up to 76.7 µM.
Experiment [17] in a line: qHTS assay for small molecule antagonists of retinoid X receptor alpha signaling (AID 588546).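 Also: cells stimulated with 9-cis-retinoic acid as agonist; % is scaled to controls: 0 for no effect and ±100 for the full control effect.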 The following applies: HEK293T RXRa-UAS-bla, beta-lactamase ratio, antagonist mode; measured here: W530 green channel, cytotoxicity proxy. The essentials:
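Beta-lactamase reporter inhibition, read as CCF4 fluorescence ratio (ex 405, em 460/530 nm) after 2 h at RT. HEK293T UAS-bla cells, 2500/well, were stimulated with 9-cis-RA at 500 or 100 nM final alongside test compound for 18 h at 37 C.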

Experiment [18] concerns the target Peroxisome proliferator-activated receptor alpha (Homo sapiens) (UniProt Q07869). Nature of the experiment: qHTS assay for small molecule agonists of the peroxisome proliferator-activated receptor alpha (PPARalpha) signaling pathway (AID 651778). Also: % of control where 0% means no effect. The following applies: PathHunter PPARalpha complementation, chemiluminescence, 6 h; stronger effect = higher value. The essentials: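 Cells plated at 2,000/well and held overnight at 37 C, 5% CO2, then compound added by pin tool for 6 hr; after PathHunter detection reagent and 60 min at room temperature, chemiluminescence from enzyme complementation was read.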

The nature of experiment [19]: qHTS assay for small molecule agonists of the antioxidant response element (ARE) signaling pathway measured by Nrf2-dependant transcriptional activity - cell viability counter screen (AID 720653; active = well fitted curve in the direction sought with a large enough effect in the repeat runs; an effect the other way counts as inactive or inconclusive; also: % is scaled to controls: 0 for no effect and ±100 for the full control effect). The note with it: ARE-bla HepG2 viability, CellTiter-Glo ATP luminescence, 16 h; stronger effect = lower value. The procedure, abridged:
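ARE-bla HepG2 cells (2,000/well) rested 5 hrs at 37C/5% CO2, then exposed to compounds in DMSO for 16 hrs. Viability was read in the same wells as intracellular ATP by luminescence, 30 min at room temperature after reagent addition.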

The nature of experiment [20]: qHTS assay for cell viability of the p53RE-bla HCT-116 cell line (AID 743292). Also: % is scaled to controls: 0 for no effect and ±100 for the full control effect; nearly all actives have a fitted effect of over 55% in size. The note with it: p53RE-bla HCT-116 viability, ATP luminescence, 16 h; series mostly up to 95 µM. The procedure, abridged:
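In this qHTS counter-screen, metabolically competent p53RE-bla HCT-116 cells were counted via their ATP content. Compounds were applied for 16 h at 37 C and luciferase-coupled luminescence was measured.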

Results filed as inconclusive are left out. Activity calls are given as the source filed them. Unless noted, calls follow the shape of the dose curve; as a rule, active = well fitted curve in the direction sought with a large enough effect; inconclusive = small, poorly fitted or top-dose-only effect, or another doubt; inactive = no such curve, though single readings can be large; an effect the other way counts as inactive or inconclusive. Some results are limits rather than exact numbers.

Sequence of Peroxisome proliferator-activated receptor alpha (Homo sapiens) (Q07869 whole entry, looked up): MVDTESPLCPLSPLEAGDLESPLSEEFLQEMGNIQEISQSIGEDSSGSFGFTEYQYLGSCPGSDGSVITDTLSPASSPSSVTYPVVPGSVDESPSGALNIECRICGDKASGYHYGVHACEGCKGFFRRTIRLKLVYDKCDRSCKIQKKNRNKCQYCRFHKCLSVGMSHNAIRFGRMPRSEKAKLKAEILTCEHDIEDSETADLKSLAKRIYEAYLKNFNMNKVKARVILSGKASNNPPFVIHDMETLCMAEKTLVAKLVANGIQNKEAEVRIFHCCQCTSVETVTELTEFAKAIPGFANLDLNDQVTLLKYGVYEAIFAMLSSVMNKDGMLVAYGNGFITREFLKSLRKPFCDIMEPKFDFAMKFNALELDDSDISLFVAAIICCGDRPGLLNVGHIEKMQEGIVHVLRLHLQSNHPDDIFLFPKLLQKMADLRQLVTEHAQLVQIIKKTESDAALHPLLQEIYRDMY
Sequence of Retinoic acid receptor RXR-alpha (Homo sapiens) (P19793 whole entry, looked up): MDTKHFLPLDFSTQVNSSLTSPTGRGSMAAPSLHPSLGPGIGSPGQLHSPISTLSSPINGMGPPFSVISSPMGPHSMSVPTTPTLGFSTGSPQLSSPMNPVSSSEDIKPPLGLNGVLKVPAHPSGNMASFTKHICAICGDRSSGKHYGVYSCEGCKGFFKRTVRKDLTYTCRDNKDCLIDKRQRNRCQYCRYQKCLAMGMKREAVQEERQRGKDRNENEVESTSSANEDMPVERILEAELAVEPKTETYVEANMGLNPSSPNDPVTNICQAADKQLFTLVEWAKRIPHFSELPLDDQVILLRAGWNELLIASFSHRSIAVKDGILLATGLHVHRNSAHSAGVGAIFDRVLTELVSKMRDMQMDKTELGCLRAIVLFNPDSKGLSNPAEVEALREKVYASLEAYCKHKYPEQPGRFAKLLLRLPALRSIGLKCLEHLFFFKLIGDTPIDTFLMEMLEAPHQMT

As for `[N-]=[N+]=[N-]`, the Potency in experiment [1] and in [2] was > 92 µM (inactive) each time. In addition, the Potency entry in [3], in experiment [7], in experiment [9], in experiment [12], in [13] and in experiment [14] was “inactive” throughout. Further, in experiment [20], the Potency result is “inactive”. Also, the molecule was classed as inactive in experiment [4], in experiment [5], in [6], in [10], in experiment [11] and in experiment [16]. In experiment [8], the caspase-3 activation was -2.5% (inactive). For the same molecule, the max response was -2.08% in experiment [15], -3.73% in [17], -3.11% (inactive) in experiment [18] and -8.07% (inactive) in experiment [19].

Consider `O=C(O)C(Br)Br`, for which the Potency in experiment [1] and in experiment [2] was > 92 µM (inactive) in each case. For the same molecule, the Potency entry in experiment [3], in experiment [7], in [9], in [12], in experiment [13] and in [14] was “inactive” each time. For the same molecule, the Potency result in experiment [20] was “inactive”. Further, the outcome in experiment [4], in experiment [5], in [6], in experiment [10], in experiment [11] and in [16] was inactive. Besides, in [8], the caspase-3 activation is -1.18% (inactive). For the same molecule, the max response in experiment [15] is -1.1%; in experiment [17], -1.6%; in experiment [18], 14.7% (inactive); in experiment [19], -17.6% (inactive).

As for `ClP(Cl)(Cl)(Cl)Cl`, the Potency in [1] and in experiment [2] was > 92 µM (inactive) in each case. Also, the Potency entry in experiment [3], in experiment [7], in experiment [9], in experiment [12], in [13] and in [14] was “inactive” throughout. In [20], the Potency entry is “inactive”. Moreover, the result in [4], in experiment [5], in experiment [6], in [10], in experiment [11] and in experiment [16] was inactive. In experiment [8], the caspase-3 activation was -1.32% (inactive). Also, the max response in experiment [15] is 5.7%; in [17] it was 4.58%; in experiment [18], 0.162% (inactive); in [19] it was -1.82% (inactive).

`CCCCC(CC)COC(=O)c1ccc(C(=O)OCC(CC)CCCC)c(C(=O)OCC(CC)CCCC)c1` (centres undefined): the Potency in experiment [1] and in experiment [2] was > 92 µM (inactive) in each case. The Potency result in experiment [3], in experiment [7], in [9], in experiment [12], in [13] and in experiment [14] was “inactive” throughout. In addition, the Potency entry in [20] is “inactive”. Moreover, the result in experiment [4], in experiment [5], in [6], in experiment [10], in experiment [11] and in [16] was inactive. For the same molecule, the caspase-3 activation in experiment [8] is 16.8% (inactive). In addition, the max response in [15] is -8.52%; in experiment [17], -7.98%; in experiment [18], -3.57% (inactive); in [19] it was -7.7% (inactive).

Regarding `O=[N+]([O-])c1ccccc1CCl`, the Potency is > 92 µM (inactive) in experiment [1], > 92 µM (inactive) in experiment [2] and 63.1 µM (active) in experiment [13]. Also, the Potency entry in [3], in [7], in experiment [9], in experiment [14] and in experiment [20] was “inactive” throughout. Further, the call in experiment [4], in experiment [5], in experiment [6], in [10], in [11] and in experiment [16] was inactive. Further, the caspase-3 activation in [8] was 0.434% (inactive). Besides, the max response was -8.73% in experiment [15], 9.99% in [17], -1.86% (inactive) in [18] and -9.56% (inactive) in experiment [19].
